DAX1 inh-1: DAX1 (NR0B1) inhibitors on StAR promoter, primary screen, cell-based, luminescence, SF-1 (NR5A1), full-length DAX-1; HEK293T StAR-luciferase reporter, SF-1/DAX-1 repression relief; inhibition, % at 6.8 µM; 1.1% of 370,000 active;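 active means inhibition above the mean over all tested compounds plus 3 SD, cut at about 3.6% in these data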;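 further: 0% = DAX-1 cells with DMSO and 100% = cells lacking DAX-1 with DMSO; higher inhibition means more luminescence from relief of DAX-1 repression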
ssDAF-12 act: S. stercoralis DAF-12 nuclear receptor activators, primary screen, cell-based, luminescence, HEK293, GRIP1 co-expression, lit1-tk-luc; 1% of 370,000 active; AID 652126, 2013; Nuclear hormone receptor DAF-12 (Strongyloides stercoralis); HEK293 ssDAF-12/GRIP1 lit1-tk-luc reporter; % of 3 µM dafachronic acid response; activation, % at 6.8 µM;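 active means activation above the mean over all tested compounds plus 3 SD, cut at about 0.9% in these data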;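 further: 0% = DMSO-only wells and 100% = 3 µM delta7-dafachronic acid wells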
DAX1 inh-2: DAX1 (NR0B1) inhibitors, primary screen, cell-based, HEK293, Gal4-DAX1, luciferase luminescence; HEK293 Gal4-DAX1 luciferase reporter; inhibition, % at 6.75 µM; 0.99% of 340,000 active;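 active means inhibition above the mean over all tested compounds plus 3 SD, cut at about 4.2% in these data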;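 further: 0% = DAX1-transfected cells with DMSO and 100% = empty-vector control cells with DMSO; inhibition shows as a rise in luminescence from relieved DAX1 repression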
Target sequence (P51843 207-470 limits assumed): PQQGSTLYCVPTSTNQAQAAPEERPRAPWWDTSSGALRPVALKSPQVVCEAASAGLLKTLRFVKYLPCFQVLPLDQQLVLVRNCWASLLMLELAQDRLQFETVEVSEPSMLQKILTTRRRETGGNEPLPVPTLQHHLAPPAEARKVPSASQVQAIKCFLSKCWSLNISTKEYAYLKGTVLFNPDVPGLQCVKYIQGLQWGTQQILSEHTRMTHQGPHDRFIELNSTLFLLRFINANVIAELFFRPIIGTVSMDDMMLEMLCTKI
hcDAF12 agonist: H. contortus DAF-12 nuclear receptor activators, primary screen, cell-based, luminescence, HEK293, lit1-tk-luc reporter; HEK293 hcDAF-12 lit1-tk-luc reporter; 0% DMSO, 100% Δ7-dafachronic acid; activation, % at 6.8 µM; 1.4% of 370,000 active;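 active means activation above the mean of all tested compounds plus 3 SD, cut at about 5.5% in these data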;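 further: 100% = response to 3 µM Δ7-dafachronic acid high control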
hgDAF-12 ag: H. glycines DAF-12 receptor agonists, primary screen, cell-based, luminescence, HEK293, GAL4 fusion, UAS-luciferase; Nuclear hormone receptor DAF-12 (Heterodera glycines), GAL4 fusion; activation, % at 6.8 µM; 1.8% of 370,000 active; AID 687014, 2013; HEK293 GAL4-hgDAF12 UAS-luciferase reporter, agonist luminescence; normalized to butyrate control;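 active means activation above a cutoff set at the mean of all screened compounds plus 3 SD, cut at about 10% in these data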;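 further: 0% = DMSO wells and 100% = sodium butyrate wells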
LXR ag: LXR agonists, Gal4 luciferase reporter, confirmation, counter-screen for hcDAF-12 agonist project, cell-based, luminescence, HEK293, H. contortus campaign; shares compounds with hcDAF12 agonist; 3,400 tested, under 10 active; activation, % at 6.8 µM; HEK293 Gal4-LXR tk-luc reporter, 24 h; normalized: DMSO 0%, positive control 100%;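 active means mean percent activation of the reporter above a cutoff set as the average over tested compounds plus their standard deviation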
hcDAF12 ag: H. contortus DAF-12 receptor agonists, confirmation, cell-based, luminescence, HEK293, lit1-tk-luc, triplicate | HEK293 hcDAF-12 lit1-tk-luc reporter; % of Δ7-dafachronic acid response | 61% of 3,400 active | activation, % at 6.8 µM | shares compounds with hcDAF12 agonist;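 active means mean activation across triplicate tests above the threshold derived from the earlier primary screen, cut at about 5.5% in these data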;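 further: 0% = DMSO only wells and 100% = 3 µM Δ7-dafachronic acid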
Starred values were filed as active, the others as inactive; ! = a repeat was not active. Sampled rows, rich in hits. Any-hit rate of the full collection: about 4.1%.

For COC1=C[C@H](C(=O)NCc2ccc(Br)cc2)[C@H](C)[C@@H](c2ccccc2)CC1=O the results were DAX1 inh-1 0, ssDAF-12 act -1, hcDAF12 agonist -2 and hgDAF-12 ag -3.
Screening COC(=O)[C@@H](Cc1ccc(O)cc1)NC(=O)[C@H]1O[C@@H](n2cnc3c(=O)[nH]c(N)nc32)[C@H](O)[C@@H]1O returned DAX1 inh-1 1, ssDAF-12 act 0, hcDAF12 agonist 0 and hgDAF-12 ag -1.
C#CCN(C[C@H]1[C@H](OC(=O)Nc2cccs2)[C@H](OC(=O)Nc2cccs2)CN(C(=O)OC(C)C)N1C(=O)OC(C)C)S(=O)(=O)c1ccc(C)cc1 was read as DAX1 inh-1 -2, ssDAF-12 act -2, hcDAF12 agonist -1 and hgDAF-12 ag -1.
`Cc1cc(C(=O)COC(=O)c2ccco2)c(C)n1Cc1ccco1` gave DAX1 inh-1 -1, ssDAF-12 act -3, DAX1 inh-2 2, hcDAF12 agonist -3 and hgDAF-12 ag -8.
`Cc1nc(Nc2ccc(Cl)cc2)c2oc3ccccc3c2n1` gave DAX1 inh-1 0, ssDAF-12 act -1, DAX1 inh-2 -1, hcDAF12 agonist 1 and hgDAF-12 ag -1.
Screening Cc1cc(C(=O)Cn2nnc3ccccc3c2=O)c(C)n1Cc1cccs1 returned DAX1 inh-1 3, ssDAF-12 act 0.9*, DAX1 inh-2 2, hcDAF12 agonist 8.4*, hgDAF-12 ag 8, LXR ag 1 and hcDAF12 ag 12*.
For CC1=NN(C(=O)c2nn(C)cc2Br)C(O)(C(F)(F)F)C1 (stereo unspecified) the results were DAX1 inh-1 2, ssDAF-12 act 0, DAX1 inh-2 0, hcDAF12 agonist 8.9*, hgDAF-12 ag 10, LXR ag 0 and hcDAF12 ag 0.
COc1cc(OC)cc(C(=O)Nc2ccc3c(c2)n(C)c(=O)n3C)c1 was read as DAX1 inh-1 0, ssDAF-12 act 0, DAX1 inh-2 1, hcDAF12 agonist -1 and hgDAF-12 ag -2.
C=CCn1c(COc2ccc(CC)cc2)nnc1SC/C(O)=C(\C#N)c1nc2ccccc2[nH]1 was read as DAX1 inh-1 0, ssDAF-12 act 0, DAX1 inh-2 0, hcDAF12 agonist 8.2*, hgDAF-12 ag 2, LXR ag 0 and hcDAF12 ag 6.1*.
For CN(Cc1ccccc1)C(=O)OCc1cn(Cc2cc(F)cc(F)c2)nn1 the results were DAX1 inh-1 -2, ssDAF-12 act -1, hcDAF12 agonist 2 and hgDAF-12 ag -1.
`O=C(O)CCN1C(=O)/C(=C/c2cccc(OCc3ccc(F)cc3)c2)SC1=S` gave ssDAF-12 act -2, hcDAF12 agonist -2 and hgDAF-12 ag -3.
For Cc1cc(C)cc(NC(=O)N2CCN(Cc3nc4ccccc4c(=O)[nH]3)CC2)c1 the results were DAX1 inh-1 0, ssDAF-12 act -1, hcDAF12 agonist 0 and hgDAF-12 ag -2.
For O=C1CC2c3cc(-c4cc5ccccc5o4)ccc3CCN2C(=O)CN1Cc1ccccc1 (stereo unspecified) the results were DAX1 inh-1 0, ssDAF-12 act -1, hcDAF12 agonist -2 and hgDAF-12 ag 0.
For COc1cccc(C(=O)OCC(=O)c2c[nH]c3ccccc23)c1OC the results were DAX1 inh-1 1, ssDAF-12 act 0, DAX1 inh-2 3, hcDAF12 agonist 4 and hgDAF-12 ag 4.
For COc1cccc(NC(=O)C(Cc2ccccc2)NC(=O)C2CCC(C)CC2)c1 (stereo unspecified) the results were DAX1 inh-1 0, ssDAF-12 act -1, DAX1 inh-2 -2, hcDAF12 agonist 8.6*, hgDAF-12 ag 6, LXR ag 0 and hcDAF12 ag 2.
O=C(Nc1ccc(F)c([N+](=O)[O-])c1)C(=O)c1c(O)[nH]c2ccccc12 was read as DAX1 inh-1 0, ssDAF-12 act 0, DAX1 inh-2 4, hcDAF12 agonist 6.9*, hgDAF-12 ag 2, LXR ag 0 and hcDAF12 ag 4.
O=C(Cc1ccccc1[N+](=O)[O-])Nc1ccc(S(=O)(=O)N2CCCC2)cc1 was read as DAX1 inh-1 1, ssDAF-12 act 1.0*, DAX1 inh-2 1, hcDAF12 agonist 9.7*, hgDAF-12 ag 2, LXR ag 0 and hcDAF12 ag 5.
O=C(C1=NN[C@@H]2C(=O)N(c3cccc(F)c3)C(=O)[C@H]12)c1ccc2ccccc2n1 was read as DAX1 inh-1 2, ssDAF-12 act 1, DAX1 inh-2 0, hcDAF12 agonist 9.0*, hgDAF-12 ag 3, LXR ag 0 and hcDAF12 ag 3.
For COc1ccccc1C(=O)Nc1ccc(Br)cc1C the results were DAX1 inh-1 0, ssDAF-12 act 1, DAX1 inh-2 2, hcDAF12 agonist 7.0*, hgDAF-12 ag 11*, LXR ag 0 and hcDAF12 ag 9.6*.
`O=C(CNS(=O)(=O)c1cccc2ccccc12)N1CCN(c2ncccn2)CC1` gave DAX1 inh-1 0, ssDAF-12 act -1, hcDAF12 agonist -2 and hgDAF-12 ag 0.
For CN(C)c1ccc(C(=O)Nc2nc3c(s2)CCCC3)cc1 the results were DAX1 inh-1 3.8*, ssDAF-12 act -1, DAX1 inh-2 -2, hcDAF12 agonist 7.7*, hgDAF-12 ag 12*, LXR ag 2 and hcDAF12 ag 8.4*.
`COc1ccc(Br)cc1/C=N/N1C(=O)CSC1=S` gave DAX1 inh-1 0, ssDAF-12 act 0, DAX1 inh-2 -1, hcDAF12 agonist 7.1*, hgDAF-12 ag 0, LXR ag 0 and hcDAF12 ag 4.
c1ccc2[nH]c(-c3ccnc4ccccc34)nc2c1 was read as DAX1 inh-1 1, ssDAF-12 act -1, DAX1 inh-2 -1, hcDAF12 agonist 6.7*!, hgDAF-12 ag 6, LXR ag 0 and hcDAF12 ag 7.9*.
`CCOC(=O)[C@@]12CN(C(=O)OC(C)(C)C)CC=C1N(Cc1ccc(OC)cc1)C(=O)[C@H]2CC(=O)N1CCC(c2ccccc2)CC1` gave DAX1 inh-1 -1, ssDAF-12 act -2, hcDAF12 agonist -3 and hgDAF-12 ag -5.

High-throughput results deposited in PubChem by The Scripps Research Institute Molecular Screening Center.
